Bioassay records: PubChem BioAssay, Broad Institute
Hits are enriched below; roughly 2.1% of the tested compounds scored in any of these assays.
INS-1E GSIS act: primary screen for activators of insulin secretion dependent on glucose, INS-1E cells, GLuc reporter luminescence | INS-1E GLuc reporter insulin secretion, 2-3 h | activation, % at 16.6 µM | 0.61% of 370,000 active;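 active means lowest replicate activation of at least 40%, so every replicate reaches that level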;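 further: 0% = median of neutral control wells and 100% = median of IBMX positive control wells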
MLL AF4-AF9 inh: inhibitors of human MLL-AF4/AF9 interaction; inhibition, % at 10 µM; P42568; 0.47% of 350,000 active; AlphaScreen, biotin-AF4 peptide binding to FLAG-AF9;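 active means every replicate reaching a set inhibition limit, whatever the replicate mean, cut at about 25% in these data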;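 further: 0% = plate neutral control median and 100% = total signal loss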
Target sequence (P42568 whole entry, looked up): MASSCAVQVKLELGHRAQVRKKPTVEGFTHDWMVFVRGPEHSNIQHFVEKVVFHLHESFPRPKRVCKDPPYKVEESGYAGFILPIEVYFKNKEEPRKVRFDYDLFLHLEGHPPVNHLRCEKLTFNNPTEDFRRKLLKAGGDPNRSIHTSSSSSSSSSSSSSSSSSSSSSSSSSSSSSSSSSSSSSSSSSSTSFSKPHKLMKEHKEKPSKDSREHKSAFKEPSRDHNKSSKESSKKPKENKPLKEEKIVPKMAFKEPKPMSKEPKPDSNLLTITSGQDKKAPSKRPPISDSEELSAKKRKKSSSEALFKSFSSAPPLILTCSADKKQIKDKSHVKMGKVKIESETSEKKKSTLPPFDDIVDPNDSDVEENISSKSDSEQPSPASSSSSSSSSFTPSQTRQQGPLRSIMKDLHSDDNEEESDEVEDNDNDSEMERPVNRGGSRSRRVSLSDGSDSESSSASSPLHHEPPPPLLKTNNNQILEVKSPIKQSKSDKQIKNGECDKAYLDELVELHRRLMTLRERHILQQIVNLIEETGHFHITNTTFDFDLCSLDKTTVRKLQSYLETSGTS
PGC1a acetyl inh: lowers PGC1a acetylation signal in U2OS cells. 0.17% of 350,000 active. AlphaScreen anti-acetyl-lysine; with virally co-expressed GCN5 acetyltransferase. inhibition, % at 15.6 µM;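 active means every replicate shows inhibition of at least 40%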;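 further: 0% = neutral control wells and 100% = positive control wells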
HIV Env fusion: HIV envelope-mediated fusion inhibition. HeLa-JRFL Env/CEM21 cell fusion, luciferase. inhibition, % at 12.3 µM. 1.1% of 360,000 active. AID 651610;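 active means mean replicate inhibition score of at least 50 and every replicate individually at or above 50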;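 further: 0% = plate neutral controls and 100% = maraviroc near 300 nM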
NSD2 HMT inh: NSD2 (human) methyltransferase inhibition | O96028 | NSD2 peptide methylation, AlphaScreen, 120 min | inhibition, % at 12.5 µM | 0.54% of 310,000 active; in the data active means inhibition above about 50%
An asterisk follows results filed as active; i = inactive; u = inconclusive; x = no result given; ! = a repeat was not active; [ ] = dose if it differs, or a comment.

SMILES | INS-1E GSIS act | MLL AF4-AF9 inh | PGC1a acetyl inh | HIV Env fusion | NSD2 HMT inh
COc1ccc(CCNC(=O)C2CCN(Cc3nc(-c4ccccc4C)oc3C)CC2)cc1OC | x | x | -10 | 57* | 4
c1ccc2c(-c3cccc4nccn34)cncc2c1 | 1 | 0 | x | 55* | 2
CCCc1ccc2c(C(F)(F)F)cc(C(F)(F)F)cc2n1 | -1 | -7 | 0 | 4 | x
COC(=O)C1CSC(C)(C)C(=O)N1 (centres undefined) | 3 | -3 | 20 | 2 | 0
NC(=O)c1nsc(C(=O)N(Cc2ccco2)C(C(=O)NCc2ccccc2)c2ccc(O)cc2)c1N (centres undefined) | 20 | 5 | -8 | 7 | -4
COC(=O)N(C)C[C@@H]1OCc2ccccc2-c2c(n(C)c3ccccc23)C(=O)N([C@H](C)CO)C[C@@H]1C | -7 | -1 | 0 | 66*! | x
CC(C)(CNc1ccc(S(=O)(=O)C(F)(F)F)cc1[N+](=O)[O-])N1CCOCC1 | -13 | 5 | 4 | 39 | 1
Cc1nc2scc(-c3ccccc3)c2c(=O)o1 | 5 | x | 14 | 39 | -2
CNC(=S)N1N=C(c2ccc(C)cc2)CC1c1ccc(OC)cc1 (centres undefined) | x | x | x | x | 2
O=C(OCC(=O)N1CCN(c2ccccc2)CC1)c1ccccc1NCCO | -1 | -19 | x | -3 | -7
COc1ccc(-c2ccc(-c3cc(=O)oc4cc(OC)c(OC)c(OC)c34)cc2)cc1OC | -28 | -1 | x | u | x
Cc1ccc(C(O)(c2ccccc2)c2ccccc2C(C)N(C)C)c(C)c1 (centres undefined) | 2 | x | x | 79* | x
CC(C)NC(=O)N(C)C[C@@H]1Oc2ccc(NC(=O)C3CC3)cc2CC(=O)N([C@@H](C)CO)C[C@@H]1C | 9 | -2 | -2 | 59*[16.7 µM] | x
Cc1cc(OCCOCCNCc2ccccc2)ccc1C(C)C | -28 | 7 | -11 | 93* | 10
COc1ccc(N2C(=O)N3[C@H](c4cccc(C)c4)[C@@H]4C(=O)N(Cc5ccccc5)C(=O)[C@@H]4[C@]3(Cc3ccccc3)C2=O)cc1 | -1 | -4 | x | 86* | x
CC(C)Cc1nc2oc3c(NCc4cccnc4)ncnc3c2c2c1CCC2 | 75* | x | x | -9 | 2
CCC1=NN(C(=O)Cc2ccc([N+](=O)[O-])cc2)C(O)(C(C)(C)C)C1 (centres undefined) | -9 | 2 | x | 0 | 0
CC(=O)c1ccc(OCC(O)CN(C)CCOc2ccc(Br)cc2)cc1 (centres undefined) | -10 | -3 | x | 14 | 0
CCCN1CCN(CCCNC(=O)C2CCN(c3nnc(-n4c(C)ccc4C)s3)CC2)CC1 | 3 | 6 | -7 | -20 | 6
Cc1nc2ncccn2c1-c1csc(Nc2ccc(N(C)C)cc2)n1 | -2 | 44* | 4 | -104 | 25
O=C(C[C@H]1C=C[C@@H](NC(=O)Nc2ccccc2F)[C@@H](CO)O1)NCc1ccc(-c2ccccc2)cc1 | -24 | 2 | 0 | 84*[16.7 µM] | x
CCOc1ccc2nc(NCCNC(=O)Nc3ccccc3)c(C#N)cc2c1 | 200* | x | 64* | -73 | x
COc1ccc(S(=O)(=O)Nc2ccccc2OC)cc1N=Nc1c(O)[nH]c(=S)[nH]c1=O | 99* | 0 | 10 | -9 | 0
CCC(C)c1ccccc1OCCCN(C)Cc1ccccc1 (centres undefined) | 192* | 6 | -48 | 15 | 7
CC(/C=N/NC(=O)c1cccc([N+](=O)[O-])c1)=C\c1ccccc1 | 49* | x | -1 | -17 | -1
SMILES | INS-1E GSIS act | MLL AF4-AF9 inh | PGC1a acetyl inh | HIV Env fusion | NSD2 HMT inh
CN(C(=O)CSc1nc2ccccc2n1C)C1CCS(=O)(=O)C1 (centres undefined) | 6 | 1 | -4 | x | -2
CCC(C)NC(=O)CSc1c2c(nc3ccccc13)CCCC2 (centres undefined) | 8 | 2 | -5 | 9 | -2
O=C(CN1C(=O)c2ccccc2S1(=O)=O)c1ccccc1Cl | 2 | -2 | x | 83* | 2
N#CCc1nn(-c2ccccc2)c2ncnc(N)c12 | 71* | -2 | x | -70 | -4
C/C(=N\NC(=O)c1cccc(Br)c1)c1ccc(Br)cc1 | 56* | x | -9 | 10 | 1
O=C(O)/C=C/C(=O)Nc1ccc2c(c1)NC(=O)CO2 | 13 | 0 | 2 | 1 | -2
Cc1cccc(C=NNc2cc(C)c3cccc(C)c3n2)n1 | -8 | 25* | x | -44 | 5
CSc1nnc(NC(=O)c2nc(S(=O)(=O)Cc3cccc(C)c3)ncc2Cl)s1 | -2 | -6 | x | 89* | -1
O=C(O)C1(P(=O)(c2ccccc2)c2ccccc2)CCCC1 | x | -6 | 9 | -25 | 1
CN(C)C(=O)CCC(=O)N1CCCC(C(=O)c2ccc3c4c(cccc24)CC3)C1 (centres undefined) | -13 | 2 | -5 | 80* | -3
COc1ccc2c3c(n(C)c2c1)[C@@H](CO)N(C(=O)C1CC1)CC31CCN(Cc2cccc(F)c2)CC1 | -10 | u | 0 | x | x
Nc1nc(N)c2cc(S(=O)(=O)c3cccc(C(F)(F)F)c3)ccc2n1 | 5 | -3 | 0 | 5 | -2
CC(C)c1ccccc1NC(=O)Cn1c(-c2ccccc2Cl)nc2ccccc21 | -9 | x | 43* | -43 | -2
O=C(CN(C(=O)c1ccc(Cl)cc1Cl)N1C(=O)C2C3C=CC(C3)C2C1=O)c1ccc(F)cc1 (centres undefined) | x | x | -2 | 36 | 0
CCCCN1C=CC(=C2C(=O)c3ccccc3C2=O)C=C1 | 1 | 1 | 0 | 84* | -9
CCN(CC)c1c(-c2ccccc2)c2cc(C)ccc2[nH]c1=O | 9 | -5 | -6 | 68* | x
CN(C)c1cccc2c1c(NS(=O)(=O)c1cn(C)cn1)nn2C | 4 | -4 | x | 14 | 78*
CN(Cc1c(C(=O)N/N=C/c2cc(F)ccc2F)nnn1-c1nonc1N)C1CCCCC1 | x | -2 | 0 | 3 | x
CCOC(=O)Cn1c(-c2ccccc2)nc2ccccc2c1=O | -3 | x | 13 | 30 | -5
Cc1noc(C)c1NC(=O)N(C)C[C@H]1Oc2ccc(NC(=O)Nc3ccc(F)cc3)cc2C(=O)N([C@@H](C)CO)C[C@H]1C | 12 | -13 | -3 | 0[16.7 µM] | x
COc1ccc(NC(=O)NCCCN2CCN(c3cc(C)ccc3C)CC2)cc1 | -5 | 8 | x | 59* | x
Clc1ccc2nc(C3CCCCC3)c(CC3CCCCC3)n2c1 | x | -9 | -7 | -63 | x
NC(=O)C1CCN(c2ccc3c(c2)S(=O)(=O)c2ccccc2C3=O)CC1 | 18 | -81 | 12 | -11 | x
COc1ccc(OC2C(=O)N(Cc3ccc4c(c3)OCO4)C2c2cccs2)cc1 (centres undefined) | -24 | 2 | -15 | 68* | 8
